PubChem BioAssay
Values without a mark were called inactive. Activity calls are given as the source filed them. Cut-off read from the data, not from the text of the source, unless noted: active = inhibition above about 25%; inactive = the rest.

Experiment: VP16 transactivation inhibitors, counter-screen for SRC1 inhibitor project, cell-based, luminescence, high throughput (AID 588824)
Conditions: cell-based VP16 transactivation luciferase luminescence; at 3.6 µM; stronger effect = higher value

Question: For `Nc1ccc(C(=O)N/N=C\c2cc(N=Nc3cccc4ccccc34)ccc2O)cc1`, which inhibition is on record?
Answer: Its inhibition is 31.8% (active).

Question: For `COc1ccc(-c2csc(NC(=O)c3ccccc3NS(=O)(=O)c3ccc(F)c(F)c3)n2)cc1`, which inhibition is on record?
Answer: Its inhibition is 81.9% (active).

Question: For `COc1ccc(/C=N/NC(=S)Nc2ccccc2[N+](=O)[O-])cc1O`, which inhibition is on record?
Answer: Its inhibition is -70%.

Question: With `Nc1ccc2c(c1)C(=O)C(=O)c1ccccc1-2` as the compound, how does the inhibition read?
Answer: The inhibition was 93% (active).

Question: Which inhibition does the source give for `CCN1/C(=C/C=C/c2oc3ccc(-c4ccccc4)cc3[n+]2CC)Oc2ccc(-c3ccccc3)cc21` here?
Answer: Its inhibition is 94.2% (active).

Question: Which inhibition does the source give for `O=C1C(Nc2ccccc2)=C/C(=N/S(=O)(=O)c2cccs2)c2ccccc21` here?
Answer: The inhibition was 75.7% (active).

Question: With `COc1ccc(S(=O)(=O)/N=C2\C=C(Nc3ccc(O)cc3)C(=O)c3ccccc32)cc1` as the compound, how does the inhibition read?
Answer: The inhibition was 90.8% (active).

Question: For `Cc1cc(C)nc(SCc2ccc(C(=O)N/N=C/c3cccc(O)c3O)cc2)n1`, which inhibition is on record?
Answer: The inhibition was 23.9%.

Question: With `Cc1ccc(C(C)C)c(OCc2ccc(C(=O)N/N=C/c3ccc(O)cc3O)cc2)c1` as the compound, how does the inhibition read?
Answer: The inhibition was 77% (active).

Question: For `O=c1c2ccccc2nc(N/N=C/c2c(O)ccc3ccccc23)n1O`, which inhibition is on record?
Answer: The inhibition was 76.4% (active).

Question: For `Cc1ccc(C(C)C)c(OCc2ccc(C(=O)N/N=C/c3cccc(O)c3O)cc2)c1`, which inhibition is on record?
Answer: Its inhibition is 27.9% (active).

Question: Which inhibition does the source give for `Cn1nc(-c2ccccn2)nc2c(=O)n(C)c(=O)nc1-2` here?
Answer: Its inhibition is 53.1% (active).

Question: For `CCN(CC)S(=O)(=O)c1ccc(N/N=C/c2ccc(O)cc2O)nc1`, which inhibition is on record?
Answer: The inhibition was 58.3% (active).

Question: With `COC(=O)c1cc(C)nc2c1C(=O)C(=O)C=C2N1CCOCC1` as the compound, how does the inhibition read?
Answer: Its inhibition is 52.3% (active).

Question: With `Oc1ccccc1N=Nc1nc(-c2ccccc2)c(-c2ccccc2)[nH]1` as the compound, how does the inhibition read?
Answer: The inhibition was 71% (active).

Question: For `COc1cccc(N2CCN(c3ncnc4c3[nH]c3ccc(F)cc34)CC2C)c1` (centres undefined), which inhibition is on record?
Answer: The inhibition was 91.8% (active).

Experiment: StAR promoter reporter inhibitors, counter-screen for LRH-1 inverse agonist project, cell-based, luminescence, high throughput (AID 651611; in the data active = inhibition above about 28%)
Conditions: StAR promoter luciferase reporter counterscreen, at 3.6 µM, stronger effect = higher value

Question: With `Nc1ccc2c(c1)C(=O)C(=O)c1ccccc1-2` as the compound, how does the inhibition read?
Answer: Its inhibition is 98.5% (active).

Question: Which inhibition does the source give for `CCN1/C(=C/C=C/c2oc3ccc(-c4ccccc4)cc3[n+]2CC)Oc2ccc(-c3ccccc3)cc21` here?
Answer: The inhibition was 92.2% (active).

Question: With `COc1ccc(S(=O)(=O)/N=C2\C=C(Nc3ccc(O)cc3)C(=O)c3ccccc32)cc1` as the compound, how does the inhibition read?
Answer: Its inhibition is 92% (active).

Question: Which inhibition does the source give for `Cc1ccc(C(C)C)c(OCc2ccc(C(=O)N/N=C/c3ccc(O)cc3O)cc2)c1` here?
Answer: The inhibition was 80.8% (active).

Question: With `O=c1c2ccccc2nc(N/N=C/c2c(O)ccc3ccccc23)n1O` as the compound, how does the inhibition read?
Answer: The inhibition was 81.4% (active).

Question: With `Cn1nc(-c2ccccn2)nc2c(=O)n(C)c(=O)nc1-2` as the compound, how does the inhibition read?
Answer: The inhibition was 56.7% (active).

Question: Which inhibition does the source give for `Oc1ccccc1N=Nc1nc(-c2ccccc2)c(-c2ccccc2)[nH]1` here?
Answer: The inhibition was 86.9% (active).

Question: With `COc1cccc(N2CCN(c3ncnc4c3[nH]c3ccc(F)cc34)CC2C)c1` (centres undefined) as the compound, how does the inhibition read?
Answer: The inhibition was 93.4% (active).
